TDP1 inh = qHTS Assay for Inhibitors of Tyrosyl-DNA Phosphodiesterase (TDP1); recombinant TDP1, AlphaScreen DNA substrate cleavage; Tyrosyl-DNA phosphodiesterase 1 (Homo sapiens), Q9NUW8; hit rate 0.28% among 350,000; Potency, µM (series often up to 130 µM), inactives show at the highest dose activity change, negative = inhibition, actives largely listed as inhibitors; note: potency is the fitted concentration of half-maximal effect; % is set by controls: 0 for no effect and ±100 for the full control effect; nearly all actives have a fitted effect of over 40% in size
Target sequence (Q9NUW8 whole entry, looked up): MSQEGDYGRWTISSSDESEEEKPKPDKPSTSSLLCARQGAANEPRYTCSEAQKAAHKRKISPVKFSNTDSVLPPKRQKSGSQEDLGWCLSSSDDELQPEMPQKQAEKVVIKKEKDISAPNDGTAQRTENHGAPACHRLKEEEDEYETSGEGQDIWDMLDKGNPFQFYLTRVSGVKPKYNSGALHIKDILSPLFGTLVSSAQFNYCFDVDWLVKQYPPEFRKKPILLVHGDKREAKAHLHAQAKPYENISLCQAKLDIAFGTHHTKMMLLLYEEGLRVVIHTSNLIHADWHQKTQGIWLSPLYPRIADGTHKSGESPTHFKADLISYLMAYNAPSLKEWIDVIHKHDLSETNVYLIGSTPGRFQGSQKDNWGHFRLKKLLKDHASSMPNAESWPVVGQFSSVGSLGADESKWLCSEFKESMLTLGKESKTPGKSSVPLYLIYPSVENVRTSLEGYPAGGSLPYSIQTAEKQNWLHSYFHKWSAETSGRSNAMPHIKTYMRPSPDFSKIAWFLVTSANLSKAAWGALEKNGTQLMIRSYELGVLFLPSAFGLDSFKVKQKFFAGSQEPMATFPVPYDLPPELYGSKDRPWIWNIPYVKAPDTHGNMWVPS
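Signal: AlphaScreen proximity between streptavidin donor and anti-FITC acceptor beads on intact substrate. Reaction: Tdp1 1 nM, substrate 15 nM final, 5 min RT after 15 min compound preincubation.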
IL1B secr inh = qHTS for Inhibitors of Inflammasome Signaling: IL-1-beta AlphaLISA Primary Screen. THP-1 LPS/ATP IL-1B secretion, AlphaLISA, 16 h; hits give low values. activity change, % at 57.5 µM. hit rate 4.7% among 360,000; in the data active = activity change below about -50%; inconclusive = mostly about -30% to -49%; note: % is set by controls: 0 for no effect and ±100 for the full control effect
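THP-1 cells pretreated 1 hr with compounds (up to 57.5 uM final), then stimulated with LPS (250 ng/mL final) plus ATP (1.25 mM final); secreted IL-1B measured by AlphaLISA after 16 hr, decreased signal indicating inhibition.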
TGFb inhibitor = qHTS for Inhibitors of TGF-b. HepG2 CAGA-GFP TGF-b/SMAD3 reporter, GFP fluorescence, 18 h; TGF-beta stimulated, 500 pg/mL final. Potency, µM (top dose mostly 46.1 µM), for the others: at the top dose activity, negative = inhibition, usual class: inhibitors. hit rate 1.2% among 410,000. AID 588855, 2011; note: potency is the fitted concentration of half-maximal effect; % is set by controls: 0 for no effect and ±100 for the full control effect; nearly all actives have a fitted effect of over 65% in size
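First, reporter cells (HEPG2 CAGA-GFP) rested 2 h at 37 degrees C. Next, compounds were pinned in and TGF-beta added to 500 pg/mL final. After 18 h, GFP was imaged per cell and summed per well.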
TDP1 cell noCPT = qHTS for Inhibitors of human tyrosyl-DNA phosphodiesterase 1 (TDP1): qHTS in cells in absence of CPT. DT40 Tdp1-/- hTDP1 cells, no CPT, ATP luminescence, 48 h. Potency, µM (series often up to 46.2 µM), without a hit: at the highest dose activity change, negative = growth inhibition, most hits filed as inhibitors. hit rate 15% among 420,000; note: potency is the fitted concentration of half-maximal effect; % is set by controls: 0 for no effect and ±100 for the full control effect; nearly all actives have a fitted effect of over 55% in size
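DT40 Tdp1-/-;hTDP1 cells, no CPT (DMSO vehicle only), 400 cells/well; compounds pin-transferred; ≥48 hr, 37 °C; CellTiter-Glo 30 min RT dark, luminescence read.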
HepG2 viability = qHTS for Inhibitors of TGF-b: Cytotox Counterscreen; HepG2 CAGA-GFP viability, ATP luminescence, 18 h; Potency, µM (series often up to 46.1 µM), for inactives: top-dose activity change, negative = cytotoxicity, usual class: cytotoxic; hit rate 0.76% among 410,000; AID 588856, 2011; note: potency is the fitted concentration of half-maximal effect
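HepG2 CAGA-GFP cells (1000/well, DMEM with 1% FBS) received compound, then TGF-beta at 500 pg/mL final, and were incubated 18 hours at 37 degrees C. Viability was read by CellTiter-Glo luminescence. Media-only wells were set as complete cell-killing and DMSO as no toxicity.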
DT40 TDP1 CPT = qHTS for Inhibitors of human tyrosyl-DNA phosphodiesterase 1 (TDP1): qHTS in cells in presence of CPT; hit rate 12% among 420,000; AID 686979, 2013; Potency, µM (doses to about 46.2 µM), without a hit: at the highest dose activity change, negative = growth inhibition, usual class: inhibitors; chicken DT40 Tdp1-/-;hTDP1 cells + 20 nM CPT, ATP luminescence, 48 h; note: potency is the fitted concentration of half-maximal effect; % is set by controls: 0 for no effect and ±100 for the full control effect; nearly all actives have a fitted effect of over 55% in size
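Cell growth measured by CellTiter-Glo luminescence after a minimum 48 h, 37 C compound exposure with 20 nM CPT in Tdp1-knockout DT40 cells stably expressing hTDP1, seeded 400/well; qHTS titration format.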
An asterisk follows results filed as active; ? = inconclusive; / = not tested or not shown; ! = not confirmed by another sample; [ ] = another dose, or the depositor's remark. This is a sample that favours compounds with a hit; in the whole collection about 19% have one here. Unless noted, calls come from the whole dose curve; as a rule, active = well fitted curve in the direction sought with a large enough effect; inconclusive = small, poorly fitted or top-dose-only effect, or another doubt; inactive = no such curve, though single readings can be large; an effect the other way counts as inactive or inconclusive.

SMILES | TDP1 inh | IL1B secr inh | TGFb inhibitor | TDP1 cell noCPT | HepG2 viability | DT40 TDP1 CPT
COc1ccc(CCNC(=O)c2cn3ccc(C)cc3n2)cc1OC | -0.5% | 21.6 | 0.8% | 16.4µM* | 3.7% | ?
CC(C)(C)OC(=O)NCCCCCNC(=O)c1nc[nH]c1C(=O)NCC(=O)OCc1ccccc1 | 3.4% | -8.9 | -6.0% | 14.6µM* | -12.0% | ?
CCc1ccc(NC(=O)c2nc(S(=O)(=O)Cc3ccccc3)ncc2Cl)cc1 | 0.8% | / | / | / | / | /
CCOC(=O)c1ccc(NC(=O)c2sc3nc4n(c(=O)c3c2C)CCC4)cc1 | -0.3% | -51.5* | -16.3% | 18.4µM* | -27.2% | 16.4µM*!
CCOc1ccccc1/C=C/c1onc(C)c1S(=O)(=O)N1CCC(C(=O)NC)CC1 | / | 27.3 | 2.7% | ? | -1.9% | ?
O=C1[C@H]2[C@H]3[C@H](O)[C@H](O)C/C(=N/OCc4ccccc4)[C@H]3CC[C@@H]2C(=O)N1c1cccc(Oc2ccccc2)c1 | 10.1%[21 µM] | / | / | / | / | /
COC(=O)[C@@H]1CCCN1C(=O)[C@@H](C)CO | -1.6%[21 µM] | / | / | / | / | /
Nc1cc(S(=O)(=O)N2CCCCC2)ccc1N1CCOCC1 | -1.2% | 11.0 | -0.7% | ? | -0.6% | -27.3%
COc1cc(C(=O)O/N=C2\C=CC(=O)C(C)=C2)cc(OC)c1OC | -2.0% | -71.8* | ? | 16.4µM* | -108.1% | 6.51µM*
O=C(NCCOc1ccccc1F)C1CC(=O)N(c2ccc3c(c2)OCCO3)C1 (configuration not stated) | -0.1% | 7.5 | -0.4% | 6.5% | 6.1% | -12.2%
Cc1ccc2nc(N3CCC(C(=O)N4CCN(c5cccc(C)c5C)CC4)CC3)[nH]c2c1 | 13.5% | / | -18.8% | 5.8µM* | -42.4% | 2.91µM*
O=C(c1coc(=O)c(Br)c1)N1CCCc2ccccc21 | / | 22.4 | 2.6% | 2.59µM* | -20.6% | 1.84µM*
O=C(NCC1CC1)C1Cc2c(-c3cccc(F)c3)ccnc2O1 (configuration not stated) | / | -14.4 | -4.7% | ? | -3.0% | -8.4%
COc1ccc(C(=O)C2CCCN(Cc3cnc(N4CCCC4)s3)C2)cc1OC (configuration not stated) | 0.0% | 13.4 | 3.7% | ? | -24.3% | -10.8%
Cc1cccc(C)c1NC(=O)C(c1ccc(C(F)(F)F)cc1)n1c(=O)c(-c2ccccc2)nc2ccccc21 (configuration not stated) | / | 45.7 | / | ? | / | ?
CCOc1ccc(N/C(SCc2cccc([N+](=O)[O-])c2)=C(/C#N)C(N)=O)cc1 | 8.0% | -73.4* | 1.7% | 20.6µM* | -16.9% | ?
O=C(C1CCN(S(=O)(=O)Cc2ccccc2)CC1)N1CCN(c2ccc(F)cc2)CC1 | 2.9% | / | -3.6% | ? | -0.7% | 23.1µM*
COc1ccc(NC(=O)C2CCN(c3cc(C)nc(-c4ccccc4)n3)CC2)cc1 | 5.9% | -5.7 | -6.1% | ? | -26.7% | ?
Cc1noc(-c2ccc(N3CCC(C)CC3)c([N+](=O)[O-])c2)n1 | 2.9% | / | -2.9% | ? | -9.7% | ?
COc1ccc(S(=O)(=O)N=C2C=C(C)C(=O)C(C)=C2)cc1 | 5.9% | -3.1 | 4.4% | 20.6µM* | -1.3% | 14.6µM*
CC(=O)c1cc(-c2ccc(F)cc2)n(CC(=O)NC2CCCCCC2)c1C | 1.9% | / | -16.7% | 16.4µM* | 6.6% | ?
Cc1ccc(-n2c(N)c(C#N)c(-c3ccc(Cl)cc3)c(C#N)c2=O)cc1 | 2.9% | -1.6 | ? | -19.0% | -31.9% | ?
CCc1nc(N2CCC3(CC2)OCCO3)c2nnn(Cc3ccccc3Cl)c2n1 | 1.9% | ? | -5.8% | 16.4µM* | -19.5% | ?
CCC(=O)OCCCNc1nc(-c2ccc(Cl)cc2)nc2ccccc12 | / | / | ? | ? | -31.2% | ?
COC(=O)c1ccccc1NC(=O)CCCS(=O)(=O)c1nc(-c2ccccc2OC)cc(C(F)(F)F)n1 | 11.8% | / | -10.2% | -20.5% | -15.7% | -0.3%
SMILES | TDP1 inh | IL1B secr inh | TGFb inhibitor | TDP1 cell noCPT | HepG2 viability | DT40 TDP1 CPT
CC(C)(C)c1ccc(NC(=O)Nc2ccc(F)cc2)cc1 | 1.2% | ? | -28.1% | 6.51µM* | -39.4% | 5.17µM*
COc1cc(OC)cc(-c2c(-c3ccc(F)cc3)c3cc(-c4ccc(SC)cc4)ccc3n2C)c1 | 0.5% | 0.0 | 9.9% | ? | 0.3% | ?
OC(CN1c2ccccc2Sc2ccccc21)Cn1nnc2ccccc21 (configuration not stated) | 2.6% | ? | 0.0% | 20.6µM* | 17.8µM* | ?
C/C(CC(=O)Nc1ccc2c(c1)OCCO2)=N\NC(=O)c1ccccc1Cl | -12.7% | 16.3 | 0.0% | -13.7% | -22.3% | 4.5%
Cc1ccc(C(CC(=O)Nc2ccc(C)cc2C)N2Cc3ccccc3C2=O)cc1 (configuration not stated) | 2.8% | / | ? | 18.4µM* | -2.3% | 16.4µM*
CCCCNC(=O)C[C@@H]1C[C@@]2(C(=O)OC)CCCCC=C2N(Cc2ccccc2)C1=O | / | 16.0 | / | ? | / | ?
O=C(CN1C(=O)NC2(CCCC2)C1=O)Nc1ccc(C(F)(F)F)cc1 | 8.5%[0.0935 µM] | 6.0 | -9.3% | ? | -20.7% | ?
CN(C)c1ccc(/C=C/c2ncnc3ccccc23)cc1 | / | / | 248.7% | 15.8µM* | -26.7% | ?
Nc1ccc(-c2nnnn2-c2ccc(N)cc2)cc1 | / | ? | 20.0% | -14.5% | -0.1% | 1.3%
CCC(=O)N1CCN(c2ccc(NC(=O)c3cc4ccccc4o3)cc2)CC1 | 2.2% | -29.9 | 0.0% | 18.4µM* | 0.9% | ?
Nc1cccc(-c2cn3cccnc3n2)c1 | -1.3% | 6.4 | 2.4% | ? | 15.4% | 20.6µM*
CC(C)c1ccc(/C=C2\SC(N3CCCC3)=NC2=O)cc1 | 7.9% | ? | -8.8% | 23.1µM* | -40.0% | ?
